Assay outcomes as filed in PubChem BioAssay.
Hits are enriched below; roughly 7.3% of the tested compounds scored in any of these assays.
Tau fluor counter: counter-screen for tau fibril formation inhibitors; tau K18 P301L Alexa594 fluorescence, heparin fibrillization; Potency, µM (top dose mostly 57.7 µM), for the others: top-dose activity change, negative = decrease; 0.93% of 280,000 active; further: nearly all actives have a fitted effect of over 55% in size
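Human tau K18 P301L (15 uM unlabeled, 0.24 uM Alexa 594-labeled) in 100 mM sodium acetate pH 7 with 20 uM heparin, 6 hr at 37 C. ThT 30 uM added, 1 hr ambient; Alexa 594 FP and total fluorescence read at 555/632 nm.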
Tau FP inhib: tau fibrillization inhibition (FP). P10636. K18 P301L tau heparin fibrillization, Alexa594 FP, 6 h. Potency, µM (series often up to 57.7 µM), for the others: top-dose activity, negative = inhibition, most hits filed as inhibitors. 0.39% of 280,000 active. AID 1468; further: nearly all actives have a fitted effect of over 55% in size
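Human tau K18 […] P301L fragment, 15 uM unlabeled plus 0.24 uM Alexa 594-labeled tau (final), with compound and 20 uM heparin in 100 mM sodium acetate pH 7; 6 hr at 37 C, then Alexa 594 FP read.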
VP16 counter: counter-screen for ROR gamma inhibitors: Gal4-VP16 reporter; Drosophila S2 Gal4-VP16 UAS-luciferase, luminescence, 20 h; Potency, µM (doses to about 53.6 µM), inactives show top-dose activity, negative = inhibition, usual class: inhibitors; 3.5% of 310,000 active; AID 2546;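 further: Gal4-VP16 expression switched on by copper sulfate through the metallothionein promoter; nearly all actives have a fitted effect of over 50% in size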
Tau ThT inhib: tau fibrillization inhibition (ThT binding). Potency, µM (highest dose often 57.4 µM), without a hit: at the highest dose activity, negative = inhibition, usual class: inhibitors. 2.1% of 270,000 active. AID 1460. recombinant tau K18 P301L (four-repeat tau fragment), heparin-induced fibrillization, ThT fluorescence; further: nearly all actives have a fitted effect of over 55% in size
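Recombinant human tau K18 fragment […] carrying P301L, 15 uM unlabeled plus 0.24 uM Alexa 594-labeled, was fibrillized with 20 uM heparin in 100 mM sodium acetate pH 7 for 6 hr at 37 C; 30 uM ThT fluorescence read after 1 hr.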
RORg inh: inhibitors of mouse ROR gamma transcriptional activity. AID 2551. 5.4% of 310,000 active. Potency, µM (titrated, usually from 53.6 µM), for inactives: at the highest dose activity change, negative = inhibition, hits mostly inhibitors. Drosophila S2 Gal4-RORgamma UAS-luciferase reporter, 20 h; further: nearly all actives have a fitted effect of over 60% in size
Target sequence (P51450 whole entry, looked up, the tested form may be a part): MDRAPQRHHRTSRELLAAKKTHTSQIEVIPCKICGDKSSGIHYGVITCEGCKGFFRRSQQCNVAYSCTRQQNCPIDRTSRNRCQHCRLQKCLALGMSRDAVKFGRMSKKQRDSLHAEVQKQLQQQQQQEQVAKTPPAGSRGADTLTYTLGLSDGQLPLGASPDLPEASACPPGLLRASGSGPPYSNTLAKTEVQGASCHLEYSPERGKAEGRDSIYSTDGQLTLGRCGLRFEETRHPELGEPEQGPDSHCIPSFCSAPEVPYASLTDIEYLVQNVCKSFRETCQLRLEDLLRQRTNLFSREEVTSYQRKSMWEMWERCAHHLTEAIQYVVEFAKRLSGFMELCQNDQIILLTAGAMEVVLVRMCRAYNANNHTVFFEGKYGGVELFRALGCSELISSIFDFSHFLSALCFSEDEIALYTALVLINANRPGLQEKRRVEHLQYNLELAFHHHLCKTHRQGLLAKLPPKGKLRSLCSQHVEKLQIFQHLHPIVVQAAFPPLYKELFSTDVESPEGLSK
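Compounds are pin-transferred onto Drosophila Schneider cells expressing a copper-inducible Gal4–ROR gamma transactivation domain fusion. After 1 hr, copper sulfate is added to 700 uM final; luciferase is read 20 hr later.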
* = called active by the depositor; ? = inconclusive; . = no result given; [ ] = remark or other dose. The call rests on the fitted dose curve; in most records, active means well fitted curve in the direction sought with a large enough effect; inconclusive means small, poorly fitted or top-dose-only effect, or another doubt; inactive means no such curve, though single readings can be large; an effect the other way counts as inactive or inconclusive. On the % scale 0 is the no-effect control and ±100 the full control effect; potency means the concentration at half of the fitted maximal effect.

SMILES	Tau fluor counter	Tau FP inhib	VP16 counter	Tau ThT inhib	RORg inh
O=C(N=Nc1c(O)n(C2OC(=O)c3ccccc32)c2ccccc12)c1ccc(O)cc1 (configuration not stated)	?	?	2.82µM*	?	2.82µM*
O=C(NNC(=O)C1CC(c2cccs2)=NO1)Nc1ccccc1 (configuration not stated)	.	.	-6.0%	.	10.3%
COc1ccc(C(=O)NC(=S)N(C)Cc2ccccc2)cc1Br	8.4%	-6.6%	0.708µM*	10.0%	0.398µM*
Fc1ccc(-c2n[nH]c(=S)c3ccccc23)cc1	-6.9%	5.1%	15.8µM*	-10.9%	7.08µM*
O=C(N/N=C1\CCCc2ccccc21)c1cccc([N+](=O)[O-])c1	-24.4%	-10.2%	4.1%	?	?
CO/N=C1/c2cc(OC)ccc2O[C@@H](c2cccc(OC)c2)[C@H]1O	-3.1%[11.6 µM]	-2.8%[11.6 µM]	-23.5%[10 µM]	-10.4%[11.5 µM]	?
Cc1cc(C)c(Nc2cc(S(=O)(=O)O)c(N)c3c2C(=O)c2ccccc2C3=O)c(C)c1	7.08µM*[quencher]	20µM*	?	7.94µM*	-36.8%
S=c1[nH]nc(-c2cccnc2)n1Cc1ccccc1	2.4%	1.3%	?	1.8%	?
O=C(Nc1nc2c(s1)CCCC2)c1ccc2ncsc2c1	0.2%	8.7%	?	4.2%	1.78µM*
Cc1cccc(NC(=O)CN2C(=O)S/C(=C\c3ccc(O)c([N+](=O)[O-])c3)C2=O)c1	?	0.6%	-3.1%	6.31µM*	19.9%
CCC1(c2ccccc2)NC(=S)N(c2cccc(C)c2C)N1 (configuration not stated)	-3.1%	11.9%	7.94µM*	-10.3%	1.26µM*
C/C(=N\N(C)C)C1=C(O)c2ccccc2C1=O	5.1%	1.1%	4.6%	-1.0%	-3.4%
Cc1cccc(NC(=O)Cc2c(F)cccc2Cl)n1	.	.	-12.5%	.	10.9%
Cc1cc(Br)ccc1SCC(=O)N1CCN(S(=O)(=O)c2ccccc2)CC1	.	.	7.08µM*	.	?
O=C(Cc1c[nH]c2ccccc12)NCc1ccncc1	.	.	4.2%	.	-1.3%
NC1=NC(S)C2N=CN=C2N1 (configuration not stated)	.	.	29.8%	.	-24.0%
Cc1ccc(C2=NN(C3=NN=C(N)Cc4ncnn43)C(O)(C(F)(F)F)C2)cc1 (configuration not stated)	-3.5%	-11.3%	?	-5.1%	8.91µM*
CC(C)(C)c1ccc(-n2nc(C(N)=O)c(O)cc2=O)cc1	3.6%	7.4%	5.8%	-0.2%	21.5%
COc1cccc(C2=Nn3c(nnc3-c3ccccc3C)SC2)c1	.	.	15.8µM*	.	?
CCN(Cc1ccccc1)C(=O)c1nc(-c2cccc(F)c2)n2c1CCCCC2	-3.0%	2.9%	.	-7.7%	.
CN(C)CCCN1c2ccccc2C(C)(C)c2ccccc21	.	.	6.1%	.	2.1%[10 µM]
CCOc1ccc(/C=N/NC(=O)c2nnn(-c3nonc3N)c2CN2CCC(C)CC2)cc1	.	.	-1.1%	.	7.9%
COc1ccc(-c2n[nH]c(=S)n2-c2cc(OC)ccc2OC)cc1	-0.1%	-4.5%	-12.6%	-1.9%	10µM*
CO/N=C/c1ccc(Sc2ccccc2N)c([N+](=O)[O-])c1	28.2µM*[quencher]	4.6%	1.2%	?	12.4%
CCC1=C2CC[C@H]3C(=O)N(C)C(=O)[C@H]3[C@H]2[C@@]2(C)C(=NCc3ccccc3)OC(=O)N2C1=O	-3.6%	-1.3%	14.5%	-13.5%	15.1%
S=C(c1ccc(-c2cccc(Cl)c2)o1)N1CCOCC1	?	-11.3%	-1.1%	15.8µM*	4.3%
CCc1nc(SCC(=O)c2ccc3c(c2)OCCO3)c2ccccc2n1	-27.3%	-8.4%	?	?	-14.6%
O=C(O)c1ccc(NS(=O)(=O)/C=C/c2ccccc2)cc1	0.4%	3.8%	-3.7%	-1.6%	0.0%
Fc1cnc(Cl)nc1NC1CCCCC1	.	.	-1.4%	.	16.2%
